From PubChem BioAssay AID2284146 (EPA ToxCast)
Activity calls are given as the source filed them. The calls were made as follows: active = hit-call score of the fitted dose curve at least 0.9, where 1 is the maximum; inactive = score below 0.9.

Target: human Adrenoceptor alpha2A Antagonism, ADRA2A (gene 150) (UniProt P08913)
Experiment: ERF_TW_GPCR_hADRA2A: Eurofins (ERF) G Protein-Coupled Receptor (GPCR) Radioligand Binding LeadHunter Assay for human Adrenoceptor alpha2A Antagonism
Description: ERF_TW_GPCR_hADRA2A is a biochemical, single-readout assay that uses extracted gene-proteins in a cell-free assay. Measurements were taken 1 hour after chemical dosing in a 96-well plate. See alpha2A Human Adrenoceptor GPCR Binding (Antagonist Radioligand) Assay, Panlabs.ERF_TW_GPCR_hADRA2A is an assay component calculated from the ERF_TW_GPCR_hADRA2A assay. It is designed to measure radioligand binding using a type of binding reporter as detected by scintillation counting with radiometry technology.Data from the assay component ERF_TW_GPCR_hADRA2A was analyzed at the assay endpoint, ERF_TW_GPCR_hADRA2A, in the positive analysis fitting direction relative to DMSO as the negative control and baseline of activity. Using a type of binding reporter, loss-of-signal activity can be used to understand changes in radioligand binding as they relate to gene ADRA2A. To generalize the intended target to other relatable targets, this assay endpoint is annotated to the gpcr intended target family, where the subfamily is adrenoceptor.
Human recombinant adrenergic alpha2A receptors expressed in CHO-K1 cells are used in modified Tris-HCl buffer pH 7.4. A 2 ug aliquot is incubated with 1.5 nM [3H]Rauwolscine for 60 minutes at 25C. […] Receptors are filtered and washed, the filters are then counted to determine [3H]Rauwolscine specifically bound. […]

human Adrenoceptor alpha2A Antagonism, ADRA2A (gene 150), sequence (P08913 whole entry, looked up): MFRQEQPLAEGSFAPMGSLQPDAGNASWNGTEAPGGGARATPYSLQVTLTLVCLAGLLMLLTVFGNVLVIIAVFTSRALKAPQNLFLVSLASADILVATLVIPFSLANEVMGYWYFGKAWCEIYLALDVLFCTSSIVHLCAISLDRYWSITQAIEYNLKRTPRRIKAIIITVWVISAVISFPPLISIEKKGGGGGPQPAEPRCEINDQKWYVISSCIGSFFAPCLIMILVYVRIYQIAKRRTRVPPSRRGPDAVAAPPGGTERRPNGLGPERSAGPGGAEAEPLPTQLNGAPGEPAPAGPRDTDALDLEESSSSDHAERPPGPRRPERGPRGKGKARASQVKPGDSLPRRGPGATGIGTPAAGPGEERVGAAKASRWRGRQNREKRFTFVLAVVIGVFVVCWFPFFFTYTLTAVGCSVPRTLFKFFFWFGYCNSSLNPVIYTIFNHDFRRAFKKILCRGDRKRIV

| SMILES | AC50 |
| --- | --- |
| O=C(/C=C/c1ccc(O)cc1)CC(=O)/C=C/c1ccc(O)cc1 | 1140 nM (active) |
